Test results: PubChem BioAssay (EPA / NIEHS)
Calls of active or inactive are those of the source. The calls were made as follows: active = hit-call score of the fitted dose curve at least 0.9, where 1 is the maximum; inactive = score below 0.9.

assay: CEETOX_H295R_11DCORT: CeeTox H295R High-throughput Steroidogenesis Assay for 11-Deoxycortisol (11DCORT) (AID 2283432); details: actives raise or lower the signal;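 as to AC50: human adrenal H295R cells prestimulated with 10 µM forskolin for 48 h; 11-deoxycortisol secreted into the medium measured by LC-MS/MS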
Method in brief: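 Adrenal carcinoma line H295R, run per OECD 456 with minor changes, was forskolin-stimulated (10 uM, 48 h) before a 48 h chemical exposure at 0.1% DMSO. Secreted 11-deoxycortisol was quantified by HPLC-MS/MS.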

Structure (SMILES) | AC50 | outcome
CO/N=C(/C(=O)OC)c1ccccc1COc1ccccc1C | 3.98 µM (active) | –
CCC(C)(C)c1ccc(O)cc1 | – | inactive
Nc1ccc(Cl)cc1 | – | inactive
O=P(Oc1ccccc1)(Oc1ccccc1)Oc1ccccc1 | 2.92 µM (active) | –
Cc1ccc(N)cc1N | – | inactive
CCNc1nc(Cl)nc(NC(C)(C)C)n1 | – | inactive
O=S(=O)(c1ccc(O)cc1)c1ccc(O)cc1 | 19.1 µM (active) | –
CCCCc1ccc(O)cc1 | – | inactive
O=S1(=O)OCC2C(CO1)C1(Cl)C(Cl)=C(Cl)C2(Cl)C1(Cl)Cl (stereo not drawn) | 7.28 µM (active) | –

assay: CEETOX_H295R_OHPREG: CeeTox H295R High-throughput Steroidogenesis Assay for OH-Pregnenolone (OHPREG) (AID 2283434); details: actives raise or lower the signal
Method in brief: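 H295R, 10 uM forskolin pre-stim 48 h; test chemical 48 h, 0.1% DMSO final. MTBE extraction, reverse-phase C18 HPLC-ESI+ MS/MS of medium. Gain/loss vs DMSO; viability by MTT in same wells.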

Structure (SMILES) | AC50 | outcome
CO/N=C(/C(=O)OC)c1ccccc1COc1ccccc1C | 13.1 µM (active) | –
CCC(C)(C)c1ccc(O)cc1 | – | inactive
Nc1ccc(Cl)cc1 | – | inactive
O=P(Oc1ccccc1)(Oc1ccccc1)Oc1ccccc1 | 3.68 µM (active) | –
Cc1ccc(N)cc1N | – | inactive
CCNc1nc(Cl)nc(NC(C)(C)C)n1 | 9.93 µM (active) | –
O=S(=O)(c1ccc(O)cc1)c1ccc(O)cc1 | – | inactive
CCCCc1ccc(O)cc1 | – | inactive
O=S1(=O)OCC2C(CO1)C1(Cl)C(Cl)=C(Cl)C2(Cl)C1(Cl)Cl (stereo not drawn) | 2.84 µM (active) | –
